Laboratory results: the supplement of paper PMC12819154, “High-throughput peptide-centric local stability assay extends protein–ligand identification to membrane proteins, tissues and bacteria” (Nature Structural & Molecular Biology, 2025)

Compound: CN[C@@H]1C[C@H]2O[C@@](C)([C@@H]1OC)n1c3ccccc3c3c4c(c5c6ccccc6n2c5c31)C(=O)NC4 [staurosporine]
Assay: log2 fold change of tryptic peptide abundance, ligand vs vehicle (limited proteolysis) (log2 ratio); higher = more trypsin-susceptible (destabilized)
Settings: ligand concentration: 20 uM; sample: K562 cleared lysate; digestion: 4 min, 22 C (HT-PELSA RT4min, Orbitrap Astral)

Sequence of UniProt Q9UKE5 (Q9UKE5 whole entry, looked up): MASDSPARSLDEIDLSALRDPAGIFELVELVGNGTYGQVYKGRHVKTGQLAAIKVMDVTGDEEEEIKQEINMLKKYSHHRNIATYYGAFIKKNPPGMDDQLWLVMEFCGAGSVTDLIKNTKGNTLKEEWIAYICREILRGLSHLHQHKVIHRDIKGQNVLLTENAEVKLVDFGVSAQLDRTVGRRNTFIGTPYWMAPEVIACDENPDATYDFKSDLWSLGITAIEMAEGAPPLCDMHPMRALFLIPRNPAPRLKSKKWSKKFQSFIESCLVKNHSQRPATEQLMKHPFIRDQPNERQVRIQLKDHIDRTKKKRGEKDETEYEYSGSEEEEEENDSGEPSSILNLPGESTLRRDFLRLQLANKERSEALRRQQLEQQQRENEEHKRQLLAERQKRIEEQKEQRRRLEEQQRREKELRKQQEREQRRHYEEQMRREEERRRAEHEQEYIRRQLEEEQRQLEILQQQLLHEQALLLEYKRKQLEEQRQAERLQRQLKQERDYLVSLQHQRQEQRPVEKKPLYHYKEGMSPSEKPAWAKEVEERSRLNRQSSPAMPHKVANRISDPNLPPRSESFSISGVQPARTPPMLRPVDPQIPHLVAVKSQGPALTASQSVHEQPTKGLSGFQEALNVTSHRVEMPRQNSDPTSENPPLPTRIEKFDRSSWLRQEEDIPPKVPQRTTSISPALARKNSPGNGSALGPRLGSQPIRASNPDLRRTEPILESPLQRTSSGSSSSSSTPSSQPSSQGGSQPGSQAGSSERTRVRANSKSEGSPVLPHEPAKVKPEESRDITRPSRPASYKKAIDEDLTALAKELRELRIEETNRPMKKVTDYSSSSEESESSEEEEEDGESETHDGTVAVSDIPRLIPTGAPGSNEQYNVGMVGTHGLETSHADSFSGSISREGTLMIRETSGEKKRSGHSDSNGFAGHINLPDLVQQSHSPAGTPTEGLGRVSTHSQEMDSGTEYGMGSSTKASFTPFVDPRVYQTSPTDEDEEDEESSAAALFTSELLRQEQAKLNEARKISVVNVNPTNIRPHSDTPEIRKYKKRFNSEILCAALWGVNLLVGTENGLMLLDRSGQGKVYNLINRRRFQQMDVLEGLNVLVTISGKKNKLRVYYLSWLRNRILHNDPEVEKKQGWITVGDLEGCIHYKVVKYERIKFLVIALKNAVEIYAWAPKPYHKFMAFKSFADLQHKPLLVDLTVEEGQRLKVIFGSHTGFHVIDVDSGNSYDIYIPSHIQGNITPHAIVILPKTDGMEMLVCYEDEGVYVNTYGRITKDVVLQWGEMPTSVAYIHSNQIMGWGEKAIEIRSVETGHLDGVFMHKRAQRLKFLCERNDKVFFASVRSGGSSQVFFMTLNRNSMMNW
Sequence of UniProt P19623 (P19623 whole entry): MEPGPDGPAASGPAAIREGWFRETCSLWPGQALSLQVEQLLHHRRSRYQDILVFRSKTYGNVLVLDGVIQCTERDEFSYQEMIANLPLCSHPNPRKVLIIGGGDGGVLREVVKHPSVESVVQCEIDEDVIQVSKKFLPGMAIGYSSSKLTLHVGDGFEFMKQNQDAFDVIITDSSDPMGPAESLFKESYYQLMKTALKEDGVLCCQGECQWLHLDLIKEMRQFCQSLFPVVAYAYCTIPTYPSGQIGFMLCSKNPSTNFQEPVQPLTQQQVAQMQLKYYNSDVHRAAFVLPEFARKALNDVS
Sequence of UniProt Q8IYB3 (Q8IYB3 whole entry): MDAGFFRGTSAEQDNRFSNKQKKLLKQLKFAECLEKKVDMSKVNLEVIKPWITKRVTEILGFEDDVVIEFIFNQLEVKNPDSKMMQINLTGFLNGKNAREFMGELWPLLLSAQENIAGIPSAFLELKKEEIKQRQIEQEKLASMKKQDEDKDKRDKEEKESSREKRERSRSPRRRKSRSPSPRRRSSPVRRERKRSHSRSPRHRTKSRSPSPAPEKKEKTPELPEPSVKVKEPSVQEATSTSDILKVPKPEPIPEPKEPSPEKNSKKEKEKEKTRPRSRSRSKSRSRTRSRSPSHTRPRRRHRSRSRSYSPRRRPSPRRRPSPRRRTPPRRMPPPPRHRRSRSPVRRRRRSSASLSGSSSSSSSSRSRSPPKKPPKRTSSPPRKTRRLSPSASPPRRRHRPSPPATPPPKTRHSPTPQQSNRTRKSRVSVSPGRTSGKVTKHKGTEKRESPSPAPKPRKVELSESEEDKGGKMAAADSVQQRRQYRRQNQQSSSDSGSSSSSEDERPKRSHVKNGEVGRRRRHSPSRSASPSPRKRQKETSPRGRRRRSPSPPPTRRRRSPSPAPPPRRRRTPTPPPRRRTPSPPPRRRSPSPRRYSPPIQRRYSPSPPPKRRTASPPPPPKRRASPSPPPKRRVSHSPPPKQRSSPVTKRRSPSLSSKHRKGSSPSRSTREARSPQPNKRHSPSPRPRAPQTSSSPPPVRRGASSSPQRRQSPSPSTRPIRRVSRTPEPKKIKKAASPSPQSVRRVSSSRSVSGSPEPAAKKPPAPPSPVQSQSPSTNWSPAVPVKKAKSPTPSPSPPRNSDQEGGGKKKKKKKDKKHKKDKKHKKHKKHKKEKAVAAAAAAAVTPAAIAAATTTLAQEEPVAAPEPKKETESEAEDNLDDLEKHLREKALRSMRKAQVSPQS
Sequence of UniProt P31749 (P31749 whole entry): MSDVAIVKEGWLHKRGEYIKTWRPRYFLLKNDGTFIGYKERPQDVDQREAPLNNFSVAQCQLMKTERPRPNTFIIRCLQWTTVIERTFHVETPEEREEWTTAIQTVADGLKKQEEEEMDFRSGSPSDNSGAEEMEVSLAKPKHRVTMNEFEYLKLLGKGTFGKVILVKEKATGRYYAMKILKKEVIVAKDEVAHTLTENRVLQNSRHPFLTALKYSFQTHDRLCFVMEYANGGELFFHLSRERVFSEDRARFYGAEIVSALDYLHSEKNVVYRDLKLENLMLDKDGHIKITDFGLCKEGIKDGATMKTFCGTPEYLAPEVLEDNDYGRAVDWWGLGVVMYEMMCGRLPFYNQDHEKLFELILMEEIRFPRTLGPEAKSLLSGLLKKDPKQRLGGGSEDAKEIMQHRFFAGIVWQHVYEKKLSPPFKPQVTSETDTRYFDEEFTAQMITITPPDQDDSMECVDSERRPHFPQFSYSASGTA
Sequence of UniProt O43615 (O43615 whole entry): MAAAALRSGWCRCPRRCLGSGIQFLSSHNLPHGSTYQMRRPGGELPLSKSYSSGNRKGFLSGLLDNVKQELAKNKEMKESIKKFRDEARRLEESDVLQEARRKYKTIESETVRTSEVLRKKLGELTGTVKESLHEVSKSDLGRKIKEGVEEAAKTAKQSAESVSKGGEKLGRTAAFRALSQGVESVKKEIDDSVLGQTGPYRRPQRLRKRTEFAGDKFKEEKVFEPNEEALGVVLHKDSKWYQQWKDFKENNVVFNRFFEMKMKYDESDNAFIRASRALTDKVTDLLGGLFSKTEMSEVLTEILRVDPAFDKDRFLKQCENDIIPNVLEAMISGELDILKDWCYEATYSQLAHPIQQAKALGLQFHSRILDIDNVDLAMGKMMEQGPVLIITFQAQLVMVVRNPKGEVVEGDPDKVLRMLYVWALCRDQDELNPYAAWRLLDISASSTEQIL
Sequence of UniProt P55884 (P55884 whole entry): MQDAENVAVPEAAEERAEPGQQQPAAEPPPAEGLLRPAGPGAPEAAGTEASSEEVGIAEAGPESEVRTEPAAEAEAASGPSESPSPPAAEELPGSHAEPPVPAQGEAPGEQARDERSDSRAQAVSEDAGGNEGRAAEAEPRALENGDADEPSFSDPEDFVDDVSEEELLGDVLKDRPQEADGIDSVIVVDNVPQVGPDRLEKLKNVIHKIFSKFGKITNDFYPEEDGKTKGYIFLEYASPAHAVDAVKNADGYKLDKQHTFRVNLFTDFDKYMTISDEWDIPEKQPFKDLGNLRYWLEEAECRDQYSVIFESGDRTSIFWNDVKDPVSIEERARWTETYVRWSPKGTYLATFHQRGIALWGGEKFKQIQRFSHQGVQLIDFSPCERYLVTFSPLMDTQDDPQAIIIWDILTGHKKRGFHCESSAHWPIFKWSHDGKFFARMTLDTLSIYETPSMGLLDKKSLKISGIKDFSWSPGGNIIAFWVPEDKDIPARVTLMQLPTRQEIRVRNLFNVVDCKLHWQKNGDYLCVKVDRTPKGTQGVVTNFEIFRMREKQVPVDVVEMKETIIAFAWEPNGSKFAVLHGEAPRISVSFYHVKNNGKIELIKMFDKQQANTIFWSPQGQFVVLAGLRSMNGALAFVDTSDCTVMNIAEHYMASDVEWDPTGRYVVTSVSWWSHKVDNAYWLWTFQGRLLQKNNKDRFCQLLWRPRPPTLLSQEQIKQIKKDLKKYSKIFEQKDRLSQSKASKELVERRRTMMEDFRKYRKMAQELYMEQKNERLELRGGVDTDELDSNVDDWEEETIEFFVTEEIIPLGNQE
Sequence of UniProt P50750 (P50750 whole entry): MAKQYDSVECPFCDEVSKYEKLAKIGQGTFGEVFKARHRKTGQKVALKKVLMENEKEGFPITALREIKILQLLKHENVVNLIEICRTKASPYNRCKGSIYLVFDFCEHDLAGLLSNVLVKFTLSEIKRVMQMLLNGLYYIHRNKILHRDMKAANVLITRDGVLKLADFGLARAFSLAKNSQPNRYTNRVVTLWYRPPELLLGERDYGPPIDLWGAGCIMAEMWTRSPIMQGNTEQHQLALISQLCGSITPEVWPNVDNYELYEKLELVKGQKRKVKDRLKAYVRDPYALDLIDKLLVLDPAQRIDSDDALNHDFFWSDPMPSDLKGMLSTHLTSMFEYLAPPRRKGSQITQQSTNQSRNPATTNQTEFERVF

Q: For “CDK9 (peptide sequence: EGFPITALR, peptide start residue: 57) (UniProt P50750)”, which log2 fold change is on record?
A: -1.73

Q: How did the log2 fold change turn out when “AKT1 (peptide sequence: HRVTMNEFEYLK, peptide start residue: 143) (UniProt P31749)” was run?
A: -0.676

Q: How did the log2 fold change turn out when “EIF3B (peptide sequence: PRPPTLLSQEQIK, peptide start residue: 706) (UniProt P55884)” was run?
A: 0.691

Q: Which log2 fold change does the source give for “RPS17 (peptide sequence: NKIAGYVTHLMK, peptide start residue: 48) (UniProt P08708)” here?
A: 0.59

Q: Which log2 fold change does the source give for “TIMM44 (peptide sequence: ALSQGVESVKK, peptide start residue: 178) (UniProt O43615)” here?
A: 0.555

Q: Which log2 fold change does the source give for “CHD4 (peptide sequence: SDSEGSDYTPGK, peptide start residue: 103) (UniProt Q14839)” here?
A: 1.11

Q: With “TNIK (peptide sequence: KFQSFIESCLVK, peptide start residue: 261) (UniProt Q9UKE5)” as the target, how does the log2 fold change read?
A: -0.632

Q: How did the log2 fold change turn out when “SRRM1 (peptide sequence: KETESEAEDNLDDLEK, peptide start residue: 870) (UniProt Q8IYB3)” was run?
A: 1.54

Q: “SRM (peptide sequence: AAFVLPEFAR, peptide start residue: 286) (UniProt P19623)” was tested. Which log2 fold change did it give?
A: 0.362
